Compound activity as filed in PubChem.
Rows were chosen to be rich in hits. Some 9.2% of all compounds tested hit in one or more screens of this group.
HTT aggregate: qHTS Multiplex Assay to Identify Dual Action Probes in a Cell Model of Huntington: Aggregate Formation (GFP); Potency, µM (top dose mostly 46.1 µM), actives largely listed as inhibitors; 220,000 tested, 1.1% active; PC12 HttQ103-GFP aggregates, Acumen cytometry, 40 h; active = well fitted curve in the direction sought with a large enough effect; inconclusive = small, poorly fitted or top-dose-only effect, or another doubt; inactive = no such curve, though single readings can be large; an effect the other way counts as inactive or inconclusive; also: nearly all actives have a fitted effect of over 60% in size
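PC12/HTTQ103-GFP, ecdysone-inducible; teb 100 nM; cpd qHTS titration; GFP aggregates read on laser cytometer, Ex 488/Em 500-530 nm.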
LMNA splice mod: qHTS Assay for Modulators of Lamin A Splicing; HeLa LMNA splicing GFP/RFP minigene ratio, 48 h; Potency, µM (titrated, usually from 46.1 µM), usual class: inhibitors; 200,000 tested, 0.01% active; AID 1487, 2009; active = well fitted inhibition curve with a large enough effect in the signal ratio, with a control signal flat, not every such curve was filed as active; inconclusive = small, poorly fitted or top-dose-only effect, or effect the other way, or a change in a side signal; the % refers to the signal ratio
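S3 HeLa cells stably expressing lamin A-EGFP splicing minigene plus DsRed2, 600 cells/well, 48 h compound exposure at 37C. Laser-scanning cytometry; analysed as GFP (500-530 nm)/RFP (575-640 nm) total intensity ratio; 0.5% DMSO vehicle.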
JMJD2E inh: qHTS Assay for Inhibitors of Human Jumonji Domain Containing 2E (JMJD2E); Lysine-specific demethylase 4E (Homo sapiens), B2RXH2; JMJD2E catalytic domain, FDH-coupled NADH fluorescence (FDH is formaldehyde dehydrogenase); Potency, µM (series often up to 57.1 µM), most hits filed as inhibitors; 230,000 tested, 1.6% active; AID 2147, 2009; also: nearly all actives have a fitted effect of over 50% in size
Target sequence (B2RXH2 1-337 limits assumed): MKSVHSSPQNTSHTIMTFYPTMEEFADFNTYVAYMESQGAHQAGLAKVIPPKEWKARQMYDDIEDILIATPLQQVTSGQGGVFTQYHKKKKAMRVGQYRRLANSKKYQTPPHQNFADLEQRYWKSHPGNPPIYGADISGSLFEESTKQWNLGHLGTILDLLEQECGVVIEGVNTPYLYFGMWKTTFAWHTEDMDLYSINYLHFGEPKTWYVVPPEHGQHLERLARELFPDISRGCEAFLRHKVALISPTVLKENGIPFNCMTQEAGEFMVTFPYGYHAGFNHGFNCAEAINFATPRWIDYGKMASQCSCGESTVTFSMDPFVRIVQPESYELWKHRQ
ALDH1A1 block: qHTS Assay for Inhibitors of Aldehyde Dehydrogenase 1 (ALDH1A1); Aldehyde dehydrogenase 1A1 (Homo sapiens), P00352; Purified ALDH1A1, NADH fluorescence, propionaldehyde substrate; Potency, µM (titrated, usually from 75.3 µM), hits mostly inhibitors; 220,000 tested, 7.3% active; AID 1030, 2008
HTT cytoprotect: qHTS Multiplex Assay to Identify Dual Action Probes in a Cell Model of Huntington: Cytoprotection (ATP). AID 1471, 2008. 230,000 tested, 0.14% active. PC12 HTT-Q103 induced, cytoprotection, ATP luminescence, 40 h. Potency, µM (highest dose often 56.4 µM), most hits filed as activators; active = well fitted curve in the direction sought with a large enough effect; inconclusive = small, poorly fitted or top-dose-only effect, or another doubt; inactive = no such curve, though single readings can be large; an effect the other way counts as inactive or inconclusive; also: nearly all actives have a fitted effect of over 45% in size
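Compounds were screened for protection of PC12 cells against cell death after tebufenozide induction (100 nM final) of mutant Huntingtin exon 1 (Q103) fused to GFP.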
HPGD inh: qHTS Assay for Inhibitors of HPGD (15-Hydroxyprostaglandin Dehydrogenase); purified HPGD, NADH fluorescence kinetic, PGE2 substrate; Potency, µM, hits mostly inhibitors; 15-hydroxyprostaglandin dehydrogenase [NAD(+)] (Homo sapiens), P15428; 150,000 tested, 4.3% active
Target sequence (P15428 whole entry, looked up): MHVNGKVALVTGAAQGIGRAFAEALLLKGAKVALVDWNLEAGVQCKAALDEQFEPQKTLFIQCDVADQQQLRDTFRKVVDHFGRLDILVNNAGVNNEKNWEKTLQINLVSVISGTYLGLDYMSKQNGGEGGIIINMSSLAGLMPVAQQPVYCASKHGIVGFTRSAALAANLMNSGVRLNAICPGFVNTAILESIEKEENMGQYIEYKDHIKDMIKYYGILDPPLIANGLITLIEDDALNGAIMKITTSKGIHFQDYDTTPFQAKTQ
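20 nM HPGD preincubated 15 min at room temperature with compound in 50 mM Tris-HCl pH 8, 0.01% Tween 20. Started with 1 mM NAD+ and 30 uM prostaglandin E2; NADH fluorescence (360/450 nm) read 5 times over 30-s intervals, last minus first.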
Hits are given with their value; n = inactive; u = inconclusive; x = not tested or not shown; [ ] = remark or other dose. Unless noted, calls follow the shape of the dose curve; as a rule, active = well fitted inhibition curve with a large enough effect (not every such curve was filed as active); inconclusive = small, poorly fitted or top-dose-only effect, or another doubt; inactive = no such curve, though single readings can be large or run the other way.

SMILES	HTT aggregate	LMNA splice mod	JMJD2E inh	ALDH1A1 block	HTT cytoprotect	HPGD inh
Cc1nn(C2CCCCC2)c(N)c1-c1ccccc1	n	n	n	n	n	11µM
C[C@H](O)CC1=C[C@H](O)[C@@H](C)OC1=O	n[9.22 µM]	x	n	n	n[10 µM]	x
COc1ccc(-c2nn(-c3ccccc3)cc2C(=O)Nc2nccs2)cc1	18µM	u	u	n	n	n
COc1ccccc1CNC(=O)C1CCCN1S(=O)(=O)c1cccc2cccnc12 (configuration not stated)	n	n	n	u	n	22µM
O=C(Nc1cccc(F)c1)N1CCC2(CC1)CCN(C(=O)c1ccco1)CC2	x	x	x	n	u	n
CC(=O)C1=C(O)C(=O)N(Cc2ccco2)C1c1ccccc1 (configuration not stated)	n	n	n	n	n	n
COc1ccc(/C(C)=N/NC(=O)CNC(=O)CCc2ccccc2)c(OC)c1	n[9.22 µM]	x	n	x	n[10 µM]	x
Cn1c(Cc2csc(N)n2)nnc1SCC(=O)NCc1ccccc1	n	n	n	28µM	n[10 µM]	n
CCc1ccc(N2CSC3=C(C#N)C(c4cccs4)CC(=O)N3C2)cc1 (configuration not stated)	n	n	u	8.91µM	n	12.6µM
CC1Cc2ccccc2N1C(=O)COC(=O)CNC(=O)c1ccc(Br)o1 (configuration not stated)	n	n	n	28.2µM	n	n
CN1CCC2(CC1)CCN(C(=O)c1ccncc1)CC2	x	x	x	n	u	n
CC1CN(c2ccc([N+](=O)[O-])cc2C#N)CC(C)O1 (configuration not stated)	n	x	n	14.1µM	n	x
O=C(CSc1cn(Cc2ccccc2)c2ccccc12)Nc1nccs1	n	n	n	14.1µM	n	n
COc1ccc(-n2nnnc2SCC(=O)c2ccc3c(c2)OCCO3)c(OC)c1	n	u	n	u	n	n
O=C(O)c1cnn(-c2ccccc2)c1-n1cccc1	n	n	n	n	n[10 µM]	n
CN(C)CCCN(CCCN(C)C)C(=S)Nc1ccc(S(=O)(=O)N2CCOCC2)cc1	n[9.22 µM]	x	n	x	n[10 µM]	x
NS(=O)(=O)c1ccc(CCNC(=O)c2ccc(C#CC3(O)CCCCC3)cc2)cc1	u	x	n	n	x	x
O=C(CONS(=O)(=O)c1ccc(Cl)cc1)NCCNc1ncc(C(F)(F)F)cc1Cl	n	n	n	13µM	n	x
CCOC(=O)c1ccccc1NC(=O)CSc1nc(N)cc(N)n1	n	n	n	n	n[10 µM]	n
O=C(Nc1ccccc1Cl)c1cccc(COc2cc(Cl)ccc2Cl)c1	n	n	n	n	n	u
C=C[C@@]1(C)CC[C@H](O)[C@H]2C(=O)CCC[C@@H]21	x	x	n	n	u	n
Cc1cccc(N(CC(=O)N/N=C/c2ccc(OCC(=O)NCc3ccco3)cc2)S(C)(=O)=O)c1C	n[9.22 µM]	n	n	n	n	25.1µM
N#Cc1ccsc1NC(=O)CSc1ncn[nH]1	n	n	n	n	n[0.074 µM]	n
Cc1ccc(NC(=O)Cc2c(C(=O)O)c(C)cn2C)cc1Cl	x	n	x	x	x	x
CCCCCCN=C(C)c1ccccc1O	n[9.22 µM]	x	n	n	n[10 µM]	x
SMILES	HTT aggregate	LMNA splice mod	JMJD2E inh	ALDH1A1 block	HTT cytoprotect	HPGD inh
CCc1c(O)cc(=O)n(-c2ccccc2)c1-c1ccccc1	n	n	n	n	n[10 µM]	n
CCOC(=O)c1oc2ccc(Br)cc2c1NC(=O)CN1CCN(C)CC1	n	n	n	u	n	n
O=C1c2c(O)cc(O)cc2OC(c2ccc(O)c(O)c2)C1O (configuration not stated)	x	n	8.91µM	n	n[1.9 µM]	u
Cc1ccc(-c2n[nH]c(=S)c3ccccc23)cc1	n	n	n	0.355µM	n[10 µM]	x
CN1CCN(C(=O)c2cccc(COc3cc(Cl)ccc3Cl)c2)CC1	n	n	n	10µM	n[0.074 µM]	n
Cc1ccc(Nc2nc(N)nc(CCl)n2)cc1	n[9.22 µM]	x	n	x	n[10 µM]	x
Cc1ccc(C(=O)Nc2ccc(Cc3ccncc3)cc2)cc1[N+](=O)[O-]	13µM	n	n	n	n	n
O=C(CSCc1c(F)cccc1Cl)NCc1ccncc1	n[9.22 µM]	u	n	u	n[1.9 µM]	x
Cc1cccc(-c2nc(SCC(=O)N3CCc4ccccc43)c3c(=O)n(C)c(=O)n(C)c3n2)c1	x	n	x	x	x	x
NNC(=O)c1sccc1OCc1ccc(Cl)cc1	n	n	n	2.2µM	n	x
O=C(NC1CC(=O)N(c2ccc(F)cc2)C1)C1CC1 (configuration not stated)	x	n	x	x	x	x
CN(Cc1ccco1)C(=O)c1c[nH]c2ccc(S(=O)(=O)Nc3ccc4c(c3)OCCO4)cc2c1=O	n	n	n	22µM	x	18µM
COc1ccc(CONc2ncnc3nonc23)cc1[N+](=O)[O-]	n	x	n	14.1µM	u	x
O=C(CN(CC1CCCO1)C(=O)CNS(=O)(=O)c1ccccc1)NCc1ccco1 (configuration not stated)	n[9.22 µM]	x	n	n	n[10 µM]	x
CCOCC(=O)Nc1nc2ccc(C)cc2s1	n	n	n	12.6µM	n[10 µM]	n
Cc1cc(O)c(C(c2ccccc2)N2CCN(c3ccc(F)cc3)CC2)c(=O)n1Cc1ccco1 (configuration not stated)	x	n	x	x	x	x
O=C(Nc1ccc(NC(=O)c2ccco2)cc1)c1cnccn1	n	n	n	25.1µM	n	n
COc1ccc(OC)c(-n2nnnc2SCC(=O)NCCc2ccccc2)c1	n	n	n	1.26µM	n	n
Cc1ccc(NC(=S)Nc2cccc(S(=O)(=O)Nc3c(C)n(C)n(-c4ccccc4)c3=O)c2)cc1	n	x	n	u	x	x
O=C(Nc1ccc(-c2cn3c(n2)SCC3)cc1)c1ccco1	n[9.22 µM]	x	n	u	n[10 µM]	x
CN(C)/C=C(\C#N)C(=O)c1cccc(Oc2ccc(Br)cc2)c1	n	n	n	n	n	n
C[C@@H]1C[C@H]2[C@H]3C[C@@H](F)C4=CC(=O)C=C[C@]4(C)[C@@]3(Cl)[C@@H](O)C[C@@]2(C)[C@@H]1C(=O)COC(=O)C(C)(C)C	n	n	n	n	n	n
O=C1Nc2ccccc2/C1=C/C(=O)c1cccs1	u	n	n	u	n	u
COCCn1c(SCC(=O)Nc2ccc(Cl)c(S(=O)(=O)N(C)C)c2)nc2ccccc21	u	u	n	32µM	n	n
O=[N+]([O-])c1cc2oc3c(c2c(C=NCc2ccncc2)c1O)CCCC3	n	u	28.2µM	u	n[10 µM]	n
COc1ccc(S(=O)(=O)Nc2ccc(S(=O)(=O)N3CCCCC3)cc2)cc1	n	n	n	0.355µM	n	n
CC(=O)Nc1ccc(NC(=O)COC(=O)Cc2c[nH]c3ccccc23)cc1	n	n	n	14µM	n[10 µM]	n
CCc1ccccc1Nc1ncnc2c1cnn2-c1ccc(Cl)cc1	x	n	x	x	x	x
